Inconclusive results are not listed. Active and inactive are the calls of the source. Calls come from the whole dose curve.
Potency is the fitted concentration of half-maximal effect.

The nature of this assay: Cell Viability - SK-N-SH (AID 435).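 Note: compound exposure lasted 40 h at 37 °C.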 Conditions: SK-N-SH neuroblastoma cell viability qHTS. The text has this: NIH Chemical Genomics Center [NCGC]
NIH Molecular Libraries Screening Centers Network [MLSCN]
National Institutes of Environmental Health Sciences [NIEHS]
National Toxicology Program [NTP]
We have developed a 1536-well cell-based assay for quantitative high throughput screening (qHTS) against a number of cell lines to determine in vitro cytotoxicity of small molecules. This particular assay uses the SK-N-SH cell line which is derived from human neuroblastoma.
NCGC Assay Protocol Summary:
The CellTiter-Glo luminescent cell viability assay (Promega) is a homogeneous method to measure the number of viable cells in culture. The end point readout of this assay is based on quantitation of intracellular ATP, an indicator of metabolic activity, using the luciferase reaction. Luciferase catalyzes the oxidation of beetle Luciferin to oxyluciferin and light in the presence of ATP. The luminescent signal is proportional to amount of ATP present.
Using the CellTiter-Glo luminescent cell viability assay, the amount of cellular ATP was measured in the SK-N-SH cell line with complete culture medium following compound treatment for 40 hours. The assay was performed in opaque white Kalypsys 1536-well plates. In the screen, tamoxifen and doxorubicin were used as positive controls. Library compounds were measured for their ability to cause acute toxicity in the cell line, as reflected by a decrease in intracellular ATP levels, in a concentration-dependent manner. Data were normalized to the controls for basal activity (DMSO only) and 100% inhibition (100 uM tamoxifen). AC50 values were determined from concentration-response data modeled with the standard Hill equation.
qHTS protocol fo CellTiter Glo SK-N-SH cellular assay
[Step] [Parameter] [Value] [Description]
1. Reagent; 5 uL; 1500 SK-N-SH cells/well
2. Time; 5 hr; 37 °C incubation
4. Controls; 23 nL; Tamoxifen 0.34 uM to 100 uM & Doxorubicin 0.02 nM to 100 uM
5. Time; 40 hr; 37 °C incubation
6. Reagent; 5 uL; CellTiter Glo reagent
7. Time; 20 min; Room Temperature
8. Detection; Luminescence; Viewlux plate reader
Keywords: cell viability, cytotoxicity, SK-N-SH cell line, luminescence, NTPHTS, NTPHTS_NCGC, NIEHS, EPA, DSSTox, MLSMR, MLSCN, NIH Roadmap, qHTS, NCGC
Background: In qHTS, concentration-response curves come from the screen itself.
For `CN(C)c1ccccc1`, the Potency is > 92 µM (inactive). To `C=CC(=O)OCC(C)C` belongs > 92 µM (inactive). Regarding `Cc1ccc([N+](=O)[O-])cc1`, the Potency is > 92 µM (inactive). Regarding `Oc1cc(Cl)cc(Cl)c1`, the Potency is > 92 µM (inactive). Take `CCCBr`: the Potency is > 92 µM (inactive).

For `O=[N+]([O-])c1cc(Cl)c(Cl)c(Cl)c1`, the Potency is > 92 µM (inactive). As for `NC1CCC(CC2CCC(N)CC2)CC1` (stereo not given), the Potency is > 92 µM (inactive). To `O=C(O)C(Cl)Br` (stereo not given) belongs > 92 µM (inactive). With `CCSC(=O)N1CCCCCC1`, the Potency is > 92 µM (inactive). The result for `O=S(=O)(Cl)c1ccccc1` reads > 92 µM (inactive). The result for `ClC=CCl` reads > 92 µM (inactive); that for `O=[N+]([O-])CCO`, > 92 µM (inactive). To `O=C(O)CBr` belongs > 92 µM (inactive); to `CCOS(C)(=O)=O`, > 92 µM (inactive). `CCC[N+](=O)[O-]`: the Potency was > 92 µM (inactive).

As for `C=CC(=O)OC`, the Potency is > 92 µM (inactive). As for `CN(C)C(=O)Cl`, the Potency is > 92 µM (inactive). To `Cc1cc(-c2cc(C)c(N)c(C)c2)cc(C)c1N` belongs > 92 µM (inactive).

`C(CCOCC1CO1)COCC1CO1` (stereo not given): the Potency is 27.7 µM (inactive). To `Cc1cc(Cl)ccc1O` belongs > 92 µM (inactive); to `O=[N+]([O-])c1ccccc1CCl`, > 92 µM (inactive). For the compound `Clc1cccc2ccccc12`, the Potency was > 92 µM (inactive). To `Clc1ccc(C(Cl)(Cl)Cl)cc1Cl` belongs > 92 µM (inactive); to `Nc1ccc([N+](=O)[O-])cc1N`, > 92 µM (inactive). As to `O=[N+]([O-])c1ccc2c3c(cccc13)CC2`, the Potency was > 92 µM (inactive). Regarding `CSSC`, the Potency is > 92 µM (inactive). The result for `N#CCc1ccccc1` reads > 92 µM (inactive); that for `c1ccoc1`, > 92 µM (inactive); that for `ClC(Cl)c1ccccc1`, > 92 µM (inactive).

On to `CC(C)CC(C)N` (stereo not given), for which the Potency was > 92 µM (inactive).

On to `C=COC(C)=O`, for which the Potency is > 92 µM (inactive). As to `S=c1[nH]c2ccccc2[nH]1`, the Potency is > 92 µM (inactive). The result for `CCCCCc1cc(O)cc(O)c1` reads > 92 µM (inactive); that for `C[N+](=O)[O-]`, > 92 µM (inactive). On to `CCOP(=S)(OCC)SCCSCC`, for which the Potency was > 92 µM (inactive). Consider `O=[N+]([O-])c1c(Cl)c(Cl)c(Cl)c(Cl)c1Cl`, for which the Potency was > 92 µM (inactive). To `Nc1ccc(Cc2ccc(N)cc2)cc1` belongs > 92 µM (inactive); to `C=CCc1cc(OC)c2c(c1)OCO2`, > 92 µM (inactive). The result for `C=CCCl` reads > 92 µM (inactive); that for `C=CC=O`, > 92 µM (inactive).

The values are drawn from PubChem BioAssay (NCATS).
